Test results published in ChEMBL document CHEMBL4513216, “Probing the Open Global Health Chemical Diversity Library for Multistage-Active Starting Points for Next-Generation Antimalarials” (ACS Infect Dis, 2020).
In all, about 65,000 compounds went through this assay and about 2,100 (3.2%) showed an effect of 50% or more. The median lay at about -52%. Shown is part of a subset that was picked to be rich in strong results.

Test system: Plasmodium falciparum
Assay: Screen against P. falciparum Asexual Blood Stage (ABS), at 5uM
Assay type: functional, Dd2
Conditions: tested at 5 uM

Question: CN(Cc1cccnc1)C1CCCN(Cc2noc(C3CC3)n2)C1 (configuration not stated) was tested. Which INHIBITION did it give?
Answer: 52.6%

Question: With CNC(=O)c1cn2cc(-c3ccccc3Cl)n(CC3CC3)c(=O)c2n1 as the molecule, how does the INHIBITION read?
Answer: 54.7%

Question: COc1ccccc1C1(CNCc2cccc(C#N)c2)CCOCC1 was tested. Which INHIBITION did it give?
Answer: 66.9%

Question: With Cc1ccc(S(=O)(=O)N2CCC(O)(CN(C)C)C2)cc1 (configuration not stated) as the molecule, how does the INHIBITION read?
Answer: 52%

Question: How did the INHIBITION turn out when Cc1cc(C)n(C2CN(CC(=O)N(C)Cc3ccsc3)C2)n1 was run?
Answer: 26.5%

Question: Which INHIBITION does the source give for c1ccc(CN2CCc3ncnc(-c4cccnc4)c3CC2)nc1 here?
Answer: -71.1%

Question: How did the INHIBITION turn out when CN(C)c1cc(C(=O)N2CCCC2)ccn1 was run?
Answer: 55.6%

Question: How did the INHIBITION turn out when O=C(NCCNc1cccnc1)C(c1cccnc1)N1CCCC1 (configuration not stated) was run?
Answer: -11.7%

Question: With COCCCN1CCN([C@@H]2c3ccccc3C3(CCNCC3)[C@H]2O)CC1 as the molecule, how does the INHIBITION read?
Answer: -68.7%

Question: For Cc1ccc(Nc2nccc(C3CCN(C(=O)CN)C3)n2)nc1 (configuration not stated), which INHIBITION is on record?
Answer: -205%

Question: With COc1cccc(C(=O)N2CC[C@@H]3[C@H](CC2)N(C)CCS3(=O)=O)c1 as the molecule, how does the INHIBITION read?
Answer: -72.7%

Question: CCN(CC)C(CNS(=O)(=O)c1ccc(C(=O)NC)cc1)c1ccco1 (configuration not stated) was tested. Which INHIBITION did it give?
Answer: -31.7%

Question: How did the INHIBITION turn out when Cc1ccc(N2N=C(C(=O)N(C)Cc3ccco3)NCC2=O)cc1 was run?
Answer: -13.2%

Question: COc1ccc(-c2n[nH]c(C)c2CC(=O)NCC2CCOCC2)cc1 was tested. Which INHIBITION did it give?
Answer: 6.29%

Question: Which INHIBITION does the source give for CCCn1nc2c(cc1=O)CN(Cc1nc(CCOC)no1)CC2 here?
Answer: 62.4%

Question: For CN(Cc1ccco1)C[C@@H]1OC[C@H]2CN(Cc3nccs3)CC[C@H]21, which INHIBITION is on record?
Answer: -48.2%

Question: How did the INHIBITION turn out when COc1ccc(CNC(C)c2cccc(Cl)c2)c(OC)c1OC (configuration not stated) was run?
Answer: 43.3%

Question: With COc1cc(C(=O)N2CCCC(n3ccnc3)C2)cc2c1OCCO2 (configuration not stated) as the molecule, how does the INHIBITION read?
Answer: -16.1%

Question: With COc1ccc(NC(=O)Cn2nc(C)c(C)cc2=O)cc1 as the molecule, how does the INHIBITION read?
Answer: 25.5%

Question: Which INHIBITION does the source give for Cc1cccc2nc(CNCc3cccc4c3OCCCO4)cn12 here?
Answer: 47.8%

Question: With NCC(c1ccc(Cl)cc1)N1CCc2sccc2C1 (configuration not stated) as the molecule, how does the INHIBITION read?
Answer: 66.5%

Question: With O=C(COc1coc(CN2CCSCC2)cc1=O)c1ccccc1 as the molecule, how does the INHIBITION read?
Answer: -95.1%

Question: Which INHIBITION does the source give for Cc1ccc(C(=O)NCCCNc2ccc(C(F)(F)F)cn2)cc1 here?
Answer: 35.4%

Question: For CCOCCCNC(=O)c1ccccc1S(C)(=O)=O, which INHIBITION is on record?
Answer: -120%

Question: How did the INHIBITION turn out when O=C(NCC1CCS(=O)(=O)C1)N1CCN(c2cnccn2)CC1 (configuration not stated) was run?
Answer: -123%

Question: With COc1ccc(CNC(Cn2cncn2)c2ccccc2)cc1C (configuration not stated) as the molecule, how does the INHIBITION read?
Answer: -102%

Question: For FC(F)(F)C1CCCn2c(CNCc3ccco3)nnc21 (configuration not stated), which INHIBITION is on record?
Answer: -67%

Question: How did the INHIBITION turn out when O=C(NCc1ccco1)c1cccc(C(=O)NCc2ccco2)n1 was run?
Answer: -31%

Question: Which INHIBITION does the source give for CC(c1nc(C2CC2)no1)N1CCc2c(ncn2C)C1 (configuration not stated) here?
Answer: -90.5%

Question: With CCCc1cncnc1N1CCC(NCc2ccc(O)cc2)CC1 as the molecule, how does the INHIBITION read?
Answer: 50.2%

Question: For COc1ccccc1C1(CNc2nnc(C)c(C)c2C#N)CCCC1, which INHIBITION is on record?
Answer: 58.4%

Question: With c1ncn(CC2CCCCN2Cc2cn3ccsc3n2)n1 (configuration not stated) as the molecule, how does the INHIBITION read?
Answer: 61.4%

Question: For Cc1csc(Nc2cc(C3CN(C(C)C)C3)nc(C)n2)n1, which INHIBITION is on record?
Answer: -3.32%

Question: Cc1noc(C)c1CN1CCC2(COCc3cnc(N(C)C)nc32)C1 (configuration not stated) was tested. Which INHIBITION did it give?
Answer: 26.7%

Question: Which INHIBITION does the source give for Cc1cc(C(N)=O)c2c(Br)cccc2n1 here?
Answer: -105%

Question: With CCc1nc(C)c(C(=O)N2C[C@@H](C(=O)O)[C@H](C3CC3)C2)s1 as the molecule, how does the INHIBITION read?
Answer: -112%

Question: Which INHIBITION does the source give for O=C(CN1CCOC(Cn2cccn2)C1)NCc1ccco1 (configuration not stated) here?
Answer: -88.2%

Question: Which INHIBITION does the source give for COc1ccc2c(c1)C(=O)NC1(CC2)CCN(Cc2ccncc2)C1 (configuration not stated) here?
Answer: -28.2%

Question: With Cc1nc(N2CCCC2)ncc1-c1cc(O)nc(N2CCOCC2)n1 as the molecule, how does the INHIBITION read?
Answer: -32.6%

Question: Which INHIBITION does the source give for CO[C@H]1CN(C)S(=O)(=O)[C@@]12CCN(Cc1ccccc1)C2 here?
Answer: -53.8%

Question: How did the INHIBITION turn out when Cn1cc(C2CCCN2Cc2csc(-c3ccsc3)n2)cn1 (configuration not stated) was run?
Answer: -32.1%

Question: Which INHIBITION does the source give for OC1CCN(CCCNc2ncccn2)CC1 here?
Answer: -61.1%

Question: How did the INHIBITION turn out when O=C(NC1CCC1)[C@H]1CCS(=O)(=O)[C@@H]2CN(CCc3ccccc3)C[C@H]12 was run?
Answer: -96.2%

Question: O=C(CC1CC1)N[C@@H]1CN(C(=O)c2ccoc2)C[C@@H]2CCCO[C@@H]21 was tested. Which INHIBITION did it give?
Answer: -102%

Question: Which INHIBITION does the source give for Cc1cnn(CCNCC(O)COc2ccc(Cl)cc2Cl)c1 (configuration not stated) here?
Answer: 20.2%

Question: CN(C)CC1CSCCCN1S(=O)(=O)Cc1cccc(F)c1 (configuration not stated) was tested. Which INHIBITION did it give?
Answer: 58.6%

Question: Which INHIBITION does the source give for Cn1ncc2c(NC3CCC(N)CC3)nc(C(C)(C)C)nc21 (configuration not stated) here?
Answer: 65.3%

Question: For CC(C)[C@H](N)CC(=O)Nc1nc(-c2cnc(N3CCOCC3)nc2)cs1, which INHIBITION is on record?
Answer: -62.3%

Question: How did the INHIBITION turn out when CCN1CCN2CCCN(S(=O)(=O)c3ccc(S(C)(=O)=O)cc3)C2C1=O (configuration not stated) was run?
Answer: 20.7%

Question: Cn1ccnc1CN1CCC(Cn2cc(-c3ccccc3)nn2)CC1 was tested. Which INHIBITION did it give?
Answer: 24.5%

Question: For COc1cc(OC)cc(N2CCC(NCc3cc[nH]n3)C2)c1 (configuration not stated), which INHIBITION is on record?
Answer: -39.5%

Question: For CC(C)CC(=O)N(C)Cc1nc(C(F)(F)F)cs1, which INHIBITION is on record?
Answer: -49.5%

Question: How did the INHIBITION turn out when Cc1ccc(N2CCC(Nc3ccc4nnc(C)n4n3)CC2)nc1 was run?
Answer: -89%

Question: For Cc1nc(CN2CCCC2Cn2cncn2)nc2ccccc12 (configuration not stated), which INHIBITION is on record?
Answer: -14.5%

Question: Cc1csc(NC(=O)CN2CCc3c(nc(C4CC4)n3C)C2)n1 was tested. Which INHIBITION did it give?
Answer: -122%

Question: For CCc1nnc2n1CCN(Cc1cccc3c1OCCO3)C2, which INHIBITION is on record?
Answer: 43.7%

Question: Which INHIBITION does the source give for CO[C@@H]1c2ccccc2C2(CCN(C(=O)CNC(=O)C(C)C)CC2)[C@H]1O here?
Answer: -62.3%

Question: How did the INHIBITION turn out when CCOC(=O)CC1(Nc2nc(C)nc3c2cnn3C)CCCCC1 was run?
Answer: -25.2%

Question: With CC(C)c1noc(CN(Cc2ccccc2)C2CC2)n1 as the molecule, how does the INHIBITION read?
Answer: -119%

Question: Which INHIBITION does the source give for CC(=O)c1ccc(NC(=O)c2ccc3c(c2)C2(CCCCC2)CN3)cc1 here?
Answer: 20.8%

Question: With CCC(NCc1ccccc1)c1ccccc1OCC(=O)NC (configuration not stated) as the molecule, how does the INHIBITION read?
Answer: 65.6%

Question: With Cc1cc(CN2CCOC(Cn3nc(C)cc3C)C2)on1 (configuration not stated) as the molecule, how does the INHIBITION read?
Answer: 46.7%

Question: How did the INHIBITION turn out when CN(C)S(=O)(=O)N1CC[C@]2(O)CCN(CCCc3cccnc3)C[C@@H]2C1 was run?
Answer: -62.2%

Question: Which INHIBITION does the source give for CNc1cccc(C2CCCN(Cc3ncc[nH]3)C2)n1 (configuration not stated) here?
Answer: -20.8%

Question: Which INHIBITION does the source give for CO[C@@H]1CCN(Cc2ccoc2)[C@H]1Cc1ccccc1 here?
Answer: 61.4%

Question: How did the INHIBITION turn out when CN(C)c1cc(C(=O)N2CCCCC2Cn2cccn2)ccn1 (configuration not stated) was run?
Answer: -202%

Question: Cn1cc(CN2CCc3ccc(=O)n(CC4CC4)c3CC2)cn1 was tested. Which INHIBITION did it give?
Answer: -67.9%
